The results in this text go back to PubChem BioAssay (Tox21).

In assay [1] the target is Thyrotropin receptor (Homo sapiens) (UniProt P16473). As to the kind of experiment: qHTS assay to identify small molecule agonists of the thyroid stimulating hormone receptor (TSHR) signaling pathway (AID 1224843; calls by dose curve; further: nearly all actives have a fitted effect of over 45% in size). In short, it runs like this: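 Using 15 concentrations per compound in triplicate, cAMP production was monitored in TSHR-HEK293 cells after 30 min compound incubation at RT; HTRF reagents followed, with fluorescence intensity recorded after 1 h.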
In general terms: In qHTS, concentration-response curves come from the screen itself.

Assay [2] is described as follows: qHTS assay to identify small molecule agonists of the hypoxia (HIF-1) signaling pathway - cell viability counter screen (AID 1224844; calls by dose curve; further: nearly all actives have a fitted effect of over 50% in size). A digest of the protocol: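 Viability counter screen: HRE-bla ME-180 cells plated 5 hrs before compound addition, treated 17 hrs at 37C and 5% CO2, then CellTiter-Glo added after the FRET reporter read; luminescence after 30 min.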

Assay [3] can be described thus: qHTS assay to identify small molecule agonists of H2AX (AID 1224845; active means well fitted activation curve with a large enough effect in the signal ratio in the repeat runs, not every such curve was filed as active; the % refers to the signal ratio). In short, it runs like this: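 Wild-type CHO-K1 cells plated overnight, then exposed 3 hr at 37C to compounds at 15 concentrations (0.76% DMSO). Lysed, then HTRF anti-pH2AX(S139)-cryptate/anti-H2AX-d2 detection after 24 hr at room temperature; emissions 665 and 620 nm.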
Assay [4] can be described thus: qHTS assay to identify small molecule agonists of the hypoxia (HIF-1) signaling pathway (AID 1224846; active means well fitted activation curve with a large enough effect in the signal ratio in the repeat runs, not every such curve was filed as active; the % refers to the signal ratio). A digest of the protocol: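 Agonist mode reporter screen. ME-180 cells stably expressing bla under HRE control received test compounds in DMSO for 17 hrs (37C, 5% CO2), and beta-lactamase activity was then detected with the CCF4-AM FRET substrate.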
Assay [5] in a line: qHTS assay to identify small molecule agonists of H2AX - cell viability counter screen (AID 1224847; calls by dose curve; further: top concentration of the series differs between compounds; nearly all actives have a fitted effect of over 30% in size). In short, it runs like this:
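CHO-K1 cells plated overnight at 37C, then exposed 3 h at 37C to compounds at 15 concentrations (0.76% DMSO final). Viability by CellTiter-Glo luminescence after 30 min at room temperature.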

The nature of assay [6]: qHTS RealTime-Glo MT Cell Viability Assay in HepG2 cells - 24 hour (AID 1224867). Further: nearly all actives have a fitted effect of over 50% in size. In short, it runs like this:
(§1)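 Cell number in HepG2 cultures estimated from NanoLuc luminescence generated by metabolic reduction of a prosubstrate by living cells. The homogeneous, nonlytic format allowed repeated reads at 0, 8, 16, 24, 32 and 40 h of compound exposure.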

A short description of assay [7]: qHTS RealTime-Glo MT Cell Viability Assay in HEK293 cells - 32 hour (AID 1224868). Further: top concentration of the series differs between compounds; nearly all actives have a fitted effect of over 50% in size. A digest of the protocol: (§2)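 Homogeneous bioluminescent viability format in HEK293 cells (600 cells/well). Following 5 h at 37 C/5% CO2, 23 nL compound was pintooled; the signal was measured repeatedly during 40 h incubation.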
Assay [8] in a line: A CellTox Green Cytotoxicity Assay to monitor cytotoxicity in HEK293 cells - 0 hour (AID 1224869). Further: nearly all actives have a fitted effect of over 50% in size. A digest of the protocol:
(§3)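 Dead-cell fluorescence measured kinetically: asymmetric cyanine dye, HEK293, 600 cells/well, 5 h settle, 23 nL cpd/DMSO, 37 C, reads 0–40 h every 8 h.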

A short description of assay [9]: qHTS RealTime-Glo MT Cell Viability Assay in HepG2 cells - 40 hour (AID 1224870). Further: nearly all actives have a fitted effect of over 50% in size. In short, it runs like this: (§4)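 HepG2 cells mixed with RealTime-Glo MT reagents (NanoLuc plus cell-permeant prosubstrate) were seeded at 600 cells/well, incubated 5 h at 37 C/5% CO2, then pinned with compounds in DMSO; nonlytic luminescence tracked viability during 40 h treatment.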

Assay [10] can be described thus: qHTS RealTime-Glo MT Cell Viability Assay in HEK293 cells - 16 hour (AID 1224872). In short, it runs like this: as §2
A short description of assay [11]: qHTS RealTime-Glo MT Cell Viability Assay in HepG2 cells - 8 hour (AID 1224873). Further: nearly all actives have a fitted effect of over 55% in size. In short, it runs like this: as §4
Assay [12] in a line: A CellTox Green Cytotoxicity Assay to monitor cytotoxicity in HEK293 cells - 24 hour (AID 1224875). Further: nearly all actives have a fitted effect of over 45% in size. A digest of the protocol:
as §3

The nature of assay [13]: A CellTox Green Cytotoxicity Assay to monitor cytotoxicity in HepG2 cells - 16 hour (AID 1224876). Further: nearly all actives have a fitted effect of over 45% in size. Further: potency means the concentration at half of the fitted maximal effect. A digest of the protocol:
(§5)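 First, HepG2 cells (600/well) mixed with reagent were plated; second, after 5 h at 37 C they received compounds via pintool; third, fluorescence was measured at 0 h through 40 h at 8 h intervals.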

A short description of assay [14]: qHTS RealTime-Glo MT Cell Viability Assay in HepG2 cells - 32 hour (AID 1224877). Further: nearly all actives have a fitted effect of over 55% in size. A digest of the protocol:
as §1

Assay [15] is described as follows: A CellTox Green Cytotoxicity Assay to monitor cytotoxicity in HepG2 cells - 24 hour (AID 1224878). Further: nearly all actives have a fitted effect of over 45% in size. Further: potency means the concentration at half of the fitted maximal effect. In short, it runs like this:
as §5

Assay [16] in a line: A CellTox Green Cytotoxicity Assay to monitor cytotoxicity in HepG2 cells - 40 hour (AID 1224879). Further: nearly all actives have a fitted effect of over 40% in size. Further: potency means the concentration at half of the fitted maximal effect. A digest of the protocol: as §5
Assay [17] is described as follows: qHTS RealTime-Glo MT Cell Viability Assay in HEK293 cells - 40 hour (AID 1224874). Further: nearly all actives have a fitted effect of over 50% in size. The following applies: RealTime-Glo luminescence; max response: stronger effect = lower value. A digest of the protocol: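 600 HEK293 cells per well, dispensed already mixed with RealTime-Glo MT reagents. Compound dosing came 5 h later. The same wells were read for luminescence at 0, 8, 16, 24, 32 and 40 h of exposure at 37 C.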

A short description of assay [18]: qHTS assay to identify small molecule antagonists of the estrogen related receptor (ERR) signaling pathway from Tox21 library (AID 1224848). Further: nearly all actives have a fitted effect of over 50% in size. In short, it runs like this:
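Tox21 10K compounds in DMSO tested for ERR pathway antagonism in NTP's ERR cell line; 18 h, 37 C exposure; ONE-Glo luminescence.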

A short description of assay [19]: qHTS assay to identify small molecule agonists of the estrogen related receptor (ERR) signaling pathway from Tox21 library (AID 1224849; calls by dose curve; further: nearly all actives have a fitted effect of over 15% in size). The following applies: ERR reporter cell line, ONE-Glo luciferase, 18 h. A digest of the protocol:
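Quantitative HTS in agonist format: NTP ERR cell line, compounds transferred in DMSO after 6 h plating, 18 h incubation at 37 C, ONE-Glo luminescence endpoint.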

Assay [20] can be described thus: A CellTox Green Cytotoxicity Assay to monitor cytotoxicity in HEK293 cells - 40 hour (AID 1224871). Further: nearly all actives have a fitted effect of over 45% in size. In short, it runs like this: as §3

The structures appear in SMILES notation. Where “and” joins values, the source holds several entries; their conditions need not be identical. Equal values may be shown once. Inconclusive results are not listed. Some structures have more than one record in an assay (separate samples or runs), and their calls can disagree. Calls of active or inactive are those of the source. Unless noted, the call rests on the fitted dose curve; in most records, active means well fitted curve in the direction sought with a large enough effect in the repeat runs; inconclusive means weak or mixed curves; inactive means no such curve, though single readings can be large; an effect the other way counts as inactive or inconclusive.
On the % scale 0 is the no-effect control and ±100 the full control effect.

Thyrotropin receptor (Homo sapiens), sequence (P16473 whole entry, looked up): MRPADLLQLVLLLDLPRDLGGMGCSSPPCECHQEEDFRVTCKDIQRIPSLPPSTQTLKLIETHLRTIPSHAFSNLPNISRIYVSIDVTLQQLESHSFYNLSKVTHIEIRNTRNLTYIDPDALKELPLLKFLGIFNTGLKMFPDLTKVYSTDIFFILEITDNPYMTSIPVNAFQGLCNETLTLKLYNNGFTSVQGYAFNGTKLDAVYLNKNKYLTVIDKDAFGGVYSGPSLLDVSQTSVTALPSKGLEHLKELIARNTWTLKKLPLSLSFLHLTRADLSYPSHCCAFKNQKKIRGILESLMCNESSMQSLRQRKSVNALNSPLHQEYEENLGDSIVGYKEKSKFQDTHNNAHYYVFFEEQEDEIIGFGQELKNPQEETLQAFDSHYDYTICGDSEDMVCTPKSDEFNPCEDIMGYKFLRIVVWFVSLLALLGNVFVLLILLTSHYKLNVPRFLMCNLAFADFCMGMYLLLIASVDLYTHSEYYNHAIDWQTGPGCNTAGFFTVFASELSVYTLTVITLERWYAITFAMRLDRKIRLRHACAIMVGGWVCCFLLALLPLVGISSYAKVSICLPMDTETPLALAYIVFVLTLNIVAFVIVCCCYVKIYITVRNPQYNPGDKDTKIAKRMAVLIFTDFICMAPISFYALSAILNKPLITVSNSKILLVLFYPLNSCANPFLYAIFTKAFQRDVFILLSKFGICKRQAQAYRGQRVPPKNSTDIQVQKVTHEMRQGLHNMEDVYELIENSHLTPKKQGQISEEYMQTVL

For the compound `O=c1ccc2ccccc2o1`, the compound was called inactive in assay [1], in [3], in assay [4], in assay [5], in assay [8] and in [11]. The Potency entry in assay [2], in assay [6], in assay [7], in [9], in assay [10] and in assay [12] was “inactive” each time. In addition, the Potency entry in [13], in assay [14], in [15] and in [16] was “inactive” throughout.

Take `O=C(O)C(=O)O`: the compound was classed as inactive in assay [1], in assay [3], in assay [4], in [5], in assay [8] and in [11]. Moreover, the Potency result in [2], in assay [6], in assay [7], in assay [9], in assay [10] and in [12] was “inactive” each time. Further, the Potency entry in assay [13], in [14], in assay [15] and in assay [16] was “inactive” in each case. For the same compound, the max response in assay [17] is -1.98% (inactive) and 1.92% (inactive) and 0.465% (inactive).

Regarding `O=C(O)CCCCC(=O)O`, the compound was classed as inactive in assay [1], in assay [3], in assay [4], in [5], in [8] and in assay [11]. Besides, the Potency result in assay [2], in assay [6], in assay [7], in assay [9], in assay [10] and in assay [12] was “inactive” each time. Further, the Potency entry in [13], in [14], in [15] and in assay [16] was “inactive” in each case. Moreover, the max response in [17] is 4.36% (inactive) and 16.9% (inactive) and 2.15% (inactive).

For the compound `NS(=O)(=O)c1cc(C(=O)O)c(NCc2ccco2)cc1Cl`, the compound was classed as inactive in assay [1], in assay [3], in [4], in assay [5], in assay [8] and in [11]. Moreover, the Potency entry in [2], in assay [18], in assay [6], in assay [7], in assay [9] and in assay [10] was “inactive” in each case. Also, the Potency entry in assay [12] and in [14] was “inactive” in each case. Besides, the max response in [17] is -14.3% (inactive) and -0.726% (inactive) and 2.65% (inactive). Moreover, the Potency in assay [13] was 22 µM (active) and inactive; in assay [15] it was 17.4 µM (active) and inactive; in assay [16], 19.6 µM (active) and inactive.

On to `CCCCOC(=O)CC(CC(=O)OCCCC)(OC(C)=O)C(=O)OCCCC`, for which the Potency entry in [2], in assay [6], in assay [7], in assay [9], in [10] and in assay [12] was “inactive” in each case. Besides, the Potency result in [13], in [14], in [15] and in assay [16] was “inactive” each time. The outcome in assay [3], in assay [4], in assay [5], in [8] and in assay [11] was inactive. The activity change, positive = activation was -18.7% (inactive) in assay [19] (at 42.5 µM (top of the series)); -11.9% (inactive) and -24.8% (inactive) in assay [19] (at 92.4 µM (top of the series)).

`O=C(O)CCCCCCCC(=O)O`: the outcome in [1], in assay [3], in assay [5], in assay [8] and in assay [11] was inactive. For the same compound, the Potency result in assay [2], in [6], in [7], in [9], in assay [20] and in assay [10] was “inactive” throughout. The Potency entry in assay [12], in assay [13], in [14], in assay [15] and in assay [16] was “inactive” in each case.

Consider `Nc1ccc(S(=O)(=O)Nc2nccs2)cc1`, for which the call in [1], in assay [3], in assay [5], in [8] and in assay [11] was inactive. Further, the Potency entry in assay [2], in [18], in assay [6], in assay [7], in [9] and in assay [10] was “inactive” throughout. Also, the Potency result in assay [14] is “inactive”. The activity change, positive = activation in assay [19] (at 42.5 µM (top of the series)) is 5.51% (inactive); in [19] (at 92.4 µM (top of the series)) it was -7.05% (inactive) and 5.21% (inactive) and 6.11% (inactive). The Potency entry in [13] is “inactive and 38.9 µM (active)”; in assay [15], “inactive and 43.6 µM (active)”; in assay [16], “inactive and 38.9 µM (active)”.
